For 40 compounds, relative cell viability results are on record in the supplement of paper PMC7184167.

Where a name gives a salt, the structure may show the parent alone.

The assay concerns replication-induced senescent mouse newborn dermal fibroblasts (NBF). Nature of the assay: relative cell viability of senescent cells (fraction); higher = less killing of senescent cells. The note with it: 1 µM; 3 days. How it is done:
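Replication-induced senescent newborn mouse skin fibroblasts (NBFs) in 24-well plates were treated with a Selleck FDA-approved drug library at 1 µM for 3 days.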
`C[C@]12C=CC(=O)C=C1CC[C@@H]1[C@@H]2C(=O)C[C@@]2(C)[C@H]1CC[C@]2(O)C(=O)CO` [Prednisone]: the relative cell viability is 0.875.

On to `Cc1cnc(C(=O)O)c[n+]1[O-]` [Acipimox], for which the relative cell viability worked out at 0.938.

`COC(=O)Nc1nc2cc(C(=O)c3ccc(F)cc3)ccc2[nH]1` [Flubendazole] registered a relative cell viability of 0.886.

Compound `CCCCC(=O)O[C@]1(C(=O)CO)[C@@H](C)C[C@H]2[C@@H]3CCC4=CC(=O)C=C[C@]4(C)[C@@]3(F)[C@@H](O)C[C@@]21C` [Betamethasone Valerate] showed a relative cell viability of 1.15.

In turn, `CC1COc2c(N3CCN(C)CC3)c(F)cc3c(=O)c(C(=O)O)cn1c23` (stereo not given) [Ofloxacin] gave a relative cell viability of 1.

As for `CCOC(=O)C1=C(C)NC(C)=C(C(=O)OC)C1c1cccc(Cl)c1Cl` (stereo not given) [Felodipine], the relative cell viability turned out to be 1.

The compound `CCCCc1nc2cc(/C=C/C(=O)NO)ccc2n1CCN(CC)CC` [Pracinostat (SB939)] displayed a relative cell viability of 1.01.

Compound `CC(C)OC(=O)C(C(=O)OC(C)C)=C1SC=CS1` [Malotilate] had a relative cell viability of 1.04.

Take `COc1c(N2C[C@@H]3CCCN[C@@H]3C2)c(F)cc2c(=O)c(C(=O)O)cn(C3CC3)c12` [Moxifloxacin HCl]: the relative cell viability is 1.03.

Turning to `O=S(=O)(O)CCSSCCS(=O)(=O)O` [Dimesna], the relative cell viability amounted to 0.736.

In turn, `CCN(CC)C(=S)SSC(=S)N(CC)CC` [Disulfiram] gave a relative cell viability of 1.13.

Take `CC(=O)Oc1ccccc1C(=O)Nc1ncc([N+](=O)[O-])s1` [Nitazoxanide]: the relative cell viability amounted to 0.698.

As to `O=C(N[C@H](CO)[C@H](O)c1ccc([N+](=O)[O-])cc1)C(Cl)Cl` [Chloramphenicol], the relative cell viability was determined as 0.706.

In turn, `CCCc1nc(C(C)(C)O)c(C(=O)OCc2oc(=O)oc2C)n1Cc1ccc(-c2ccccc2-c2nnn[nH]2)cc1` [Olmesartan Medoxomil] returned a relative cell viability of 0.252.

`CCOC(=O)C1=C(COCCN)NC(C)=C(C(=O)OC)C1c1ccccc1Cl` (stereo not given) [Amlodipine Besylate] showed a relative cell viability of 0.987.

As to `Cc1ccccc1N1C(=O)c2cc(S(N)(=O)=O)c(Cl)cc2NC1C` (stereo not given) [Metolazone], the relative cell viability came out at 0.962.

`Cc1ccc(NC(=O)c2ccc(CN3CCN(C)CC3)cc2)cc1Nc1nccc(-c2cccnc2)n1` [Imatinib (STI571)] showed a relative cell viability of 1.12.

In turn, `CN(Cc1cnc2nc(N)nc(N)c2n1)c1ccc(C(=O)N[C@@H](CCC(=O)O)C(=O)O)cc1` [Methotrexate] had a relative cell viability of 0.692.

Regarding `NC(=O)C1CCCc2c1[nH]c1ccc(Cl)cc21` (stereo not given) [Selisistat (EX 527)], the relative cell viability was 0.498.

In turn, `CCCCC1=NC2(CCCC2)C(=O)N1Cc1ccc(-c2ccccc2-c2nnn[nH]2)cc1` [Irbesartan] displayed a relative cell viability of 0.868.

The compound `COc1ccc([C@@H]2Sc3ccccc3N(CCN(C)C)C(=O)[C@@H]2OC(C)=O)cc1` [Diltiazem HCl] had a relative cell viability of 1.09.

`Nc1ccccc1NC(=O)c1ccc(CNc2nccc(-c3cccnc3)n2)cc1` [Mocetinostat (MGCD0103)] showed a relative cell viability of 0.36.

`CCN(CCO)CCCOc1ccc2c(Nc3cc(CC(=O)Nc4cccc(F)c4)[nH]n3)ncnc2c1` [Barasertib (AZD1152-HQPA)] yielded a relative cell viability of 1.

On to `Oc1ccc(OCc2ccccc2)cc1` [Monobenzone], for which the relative cell viability turned out to be 0.981.

On to `C[C@H](N[C@@H](CCc1ccccc1)C(=O)O)C(=O)N1CCC[C@H]1C(=O)O` [Enalaprilat Dihydrate], for which the relative cell viability was determined as 0.862.

For `Cc1ccc(NC(=O)c2ccc(CN3CCN(C)CC3)cc2)cc1Nc1nccc(-c2cccnc2)n1` [Imatinib Mesylate (STI571)], the relative cell viability is 0.939.

For the compound `CC(C)CN(C[C@@H](O)[C@H](Cc1ccccc1)NC(=O)O[C@H]1CO[C@H]2OCC[C@H]21)S(=O)(=O)c1ccc(N)cc1` [Darunavir Ethanolate], the relative cell viability turned out to be 0.839.

The compound `COC(=O)c1ccc2c(C(=Nc3ccc(N(C)C(=O)CN4CCN(C)CC4)cc3)c3ccccc3)c(O)[nH]c2c1` [Nintedanib (BIBF 1120)] registered a relative cell viability of 1.01.

The compound `Nc1ncn([C@@H]2O[C@H](CO)[C@@H](O)[C@H]2O)c(=O)n1` [Azacitidine] yielded a relative cell viability of 0.436.

Regarding `OCCN(CCO)c1nc(N2CCCCC2)c2nc(N(CCO)CCO)nc(N3CCCCC3)c2n1` [Dipyridamole], the relative cell viability is 1.

As for `CCOC(=O)[C@H](CCc1ccccc1)N[C@@H](C)C(=O)N1[C@H](C(=O)O)C[C@@H]2CCC[C@@H]21` [Ramipril], the relative cell viability came to 0.96.

`CC(C)(C#N)c1cc(Cn2cncn2)cc(C(C)(C)C#N)c1` [Anastrozole] yielded a relative cell viability of 0.993.

`CC(C)CN(C[C@@H](O)[C@H](Cc1ccccc1)NC(=O)O[C@H]1CCOC1)S(=O)(=O)c1ccc(N)cc1` [Amprenavir] displayed a relative cell viability of 1.06.

`CS(=O)(=O)CCNCc1ccc(-c2ccc3ncnc(Nc4ccc(OCc5cccc(F)c5)c(Cl)c4)c3c2)o1` returned a relative cell viability of 0.746.

`CCOc1nc2cccc(C(=O)O)c2n1Cc1ccc(-c2ccccc2-c2nnn[nH]2)cc1` [Candesartan] registered a relative cell viability of 1.02.

In the case of `C[C@]1(c2nc3c(C(N)=O)cccc3[nH]2)CCCN1` [Veliparib (ABT-888)], the relative cell viability is 0.885.

As to `C=C1/C(=C\C=C2/CCC[C@]3(C)[C@@H]([C@H](C)CCCC(C)C)CC[C@@H]23)C[C@@H](O)C[C@@H]1O` [Alfacalcidol], the relative cell viability was 0.249.

Compound `Nc1ccn([C@@H]2O[C@H](CO)[C@@H](O)C2(F)F)c(=O)n1` [Gemcitabine] had a relative cell viability of 0.11.

`C[C@H](NCc1ccc(OCc2cccc(F)c2)cc1)C(N)=O` [Safinamide Mesylate] gave a relative cell viability of 0.955.

In turn, `CN(C)CCc1c[nH]c2ccc(C[C@H]3COC(=O)N3)cc12` [Zolmitriptan] returned a relative cell viability of 0.999.
